The source of these data is PubChem BioAssay AID504380 (National Center for Advancing Translational Sciences (NCATS), 2011).

Active and inactive are the calls of the source. No rule for the calls is given here.

The assay can be described thus: RT-PCR Analysis of TSH-dependent transcripts in primary cultures of human thyrocytes. The conditions noted are these: RT-PCR mRNA levels, 48 h; DIO2 mRNA change: measured here: DIO2 transcript; NIS mRNA change: measured here: NIS transcript, concentration not given here; TG mRNA change: concentration not given here; TPO mRNA change: measured here: TPO transcript, concentration not given here; TSHR mRNA change: measured here: TSHR transcript, concentration not given here. An excerpt:
TSH is an alpha/beta heterodimeric glycoprotein hormone secreted from the anterior pituitary gland which belongs to the glycoprotein hormone family. The actions of TSH are mediated by a seven-transmembrane receptor, which upon TSH binding couples preferentially to the G-alpha (s) protein (Gs), resulting in activation of adenylate cyclase and increase in cyclic adenosine 3', 5' monophosphate (cAMP). The TSH receptor (THSR) is mainly expressed in thyroid follicular cells and regulates their growth and function. This cell based assay was conducted on a TSHR transfected HEK 293 cell line, measuring cAMP stimulation using antibody-based Homogeneous Time Resolved Fluorescence (HTRF). Our goal is to identify small molecules that will inhibit (antagonize) the thyroid-stimulating hormone receptor (TSHR), a member of the 7 transmembrane-spanning receptor (7TMR) family of cell surface receptors. TSHR-mediated hyperthyroidism is important in thyroid pathology. The development of small molecule antagonists of TSHR may lead to therapeutic approaches for TSHR-mediated hyperthyroidism caused by constitutively activating mutations or stimulating auto-antibodies associated with Graves' disease. Graves' disease is the leading cause of hyperthyroidism and is caused by autoantibodies that stimulate TSHR (TsAbs) causing thyroid growth and unregulated overproduction of thyroid hormones and existing treatments have liabilities (agranulocytosis). In addition, TSHRs are known to be expressed in multiple extrathyroidal tissues including bone, brain, kidney, testis, fat and cells of the immune system but the role of the TSHR in these tissues is not clear. Therefore, TSHR antagonists/inverse agonists could be used as probes of extrathyroidal TSHR function. Finally, TSHR inverse agonists, which are a subclass of antagonists that inhibit agonist-independent (or basal or constitutive) TSHR signaling, could be used to inhibit TSH-independent signaling in patients with recurrent or metastatic thyroid cancer who are receiving thyroid hormone to suppress TSH. This assays looks for effects on TSH-dependent functions in primary human thyrocytes. Total RNA is purified using RNeasy Micro kits. RT-PCR is performed in 25-ul reactions using cDNA prepared from 100 ng or less of total RNA and Universal PCR Master Mix (Applied Biosystems). mRNA levels are measured using primers and probes from Applied Biosystems. Quantitative RT-PCR results are normalized to GAPDH to correct for differences in RNA input.
Thyroid tissue samples were collected from normal thyroid tissue from patients undergoing total thyroidectomy for thyroid cancer at the National Institutes of Health Clinical Center. Surgical specimens were maintained in Hanks' balanced salt solution (HBSS) on ice, minced into small pieces, and digested with 3 mg/ml collagenase type IV (Life Technologies). Monodispersed cells were plated in 10 ml DMEM with 10% FBS in 10-cm tissue culture dishes and incubated at 37C in a humidified5%CO2 incubator, and after 24 h, the primary cultures of adherent thyroid cells were obtained. For determination of thyroglobulin (TG), thyroid peroxidase (TPO), TSHR, sodium iodide symporter (NIS), or deiodinase type 2 (DIO2) mRNAexpression, thyrocytes were seeded into 12-well plates at a density of 1 x 10^5 cells per well. The cells were incubated in DMEM with 2% FBS and 1 mM 3-isobutyl-1-methylxanthine (IBMX) for 48 h in the presence or absence of compound.
On to `COc1ccc(C2Nc3ccccc3C(=O)N2Cc2ccco2)cc1COc1c(C)cccc1C` (stereo not given), for which the TG mRNA change is -71% (active), the DIO2 mRNA change is 0%, the TPO mRNA change was -40% and the NIS mRNA change is -35%. Moreover, the TSHR mRNA change is -33%.
